Source: PubChem (National Center for Advancing Translational Sciences (NCATS))
DT40 TDP1 CPT: qHTS for Inhibitors of human tyrosyl-DNA phosphodiesterase 1 (TDP1): qHTS in cells in presence of CPT; chicken DT40 Tdp1-/-;hTDP1 cells + 20 nM CPT, ATP luminescence, 48 h; Potency, µM (titrated, usually from 46.2 µM), inactives show top-dose activity change, negative = growth inhibition, most hits filed as inhibitors; 420,000 compounds, 12% hits; AID 686979, 2013; note: potency is the fitted concentration of half-maximal effect; nearly all actives have a fitted effect of over 55% in size
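Chicken DT40 Tdp1-/- cells complemented with human TDP1, 400 cells/well, exposed to compounds plus 20 nM camptothecin for at least 48 h at 37 C; viability read as ATP content by CellTiter-Glo luminescence.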
HT1080 IDH1KD tx: qHTS for induction of synthetic lethality in tumor cells producing 2HG: qHTS for the HT-1080-IDH1KD cell line. 360,000 compounds, 2% hits. AID 686971, 2013. Potency, µM (highest dose often 46.1 µM), inactives show at the top dose activity, negative = toxicity, most hits filed as cytotoxic. HT-1080 IDH1 knockdown viability, ATP luminescence, 48 h;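 note: potency is the fitted concentration of half-maximal effect; 0% = DMSO wells and -100% = cell-free medium wells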
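CellTiter-Glo luminescence after 48 h compound exposure at 37 degrees C of IDH1-knockdown HT-1080 cells in 5% FBS RPMI. %Activity scaled between DMSO wells and cell-free media wells, with curves fitted and assigned curve classes.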
IL-1B inflam inh: qHTS for Inhibitors of Inflammasome Signaling: IL-1-beta AlphaLISA Primary Screen | 360,000 compounds, 4.7% hits | activity change, % at 57.5 µM | AID 743279, 2014 | THP-1 LPS/ATP IL-1B secretion, AlphaLISA, 16 h; stronger effect = lower value; in the data active = activity change below about -50%; inconclusive = mostly about -30% to -49%
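THP-1 cells pretreated 1 hr with compounds (up to 57.5 uM final), then stimulated with LPS (250 ng/mL final) plus ATP (1.25 mM final); secreted IL-1B measured by AlphaLISA after 16 hr, decreased signal indicating inhibition.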
ELG1 repair inh: qHTS screen for small molecules that inhibit ELG1-dependent DNA repair in human embryonic kidney (HEK293T) cells expressing luciferase-tagged ELG1 | 330,000 compounds, 2.3% hits | AID 504467, 2011 | HEK293T ELG1-luciferase reporter, luminescence, 16 h; DNA damage induced by 5-fluorouridine | Potency, µM (top dose mostly 46.1 µM), for the others: at the top dose activity change, negative = inhibition, actives largely listed as inhibitors; note: potency is the fitted concentration of half-maximal effect; nearly all actives have a fitted effect of over 55% in size
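HEK293T cells expressing luciferase-tagged ELG1 (2,000/well) received 5-Fluorouridine plus compound or DMSO for 16 hr at 37 °C. Luciferase was read by ONE-Glo luminescence after 30 min at room temperature.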
TDP1 cell noCPT: qHTS for Inhibitors of human tyrosyl-DNA phosphodiesterase 1 (TDP1): qHTS in cells in absence of CPT; DT40 Tdp1-/- hTDP1 cells, no CPT, ATP luminescence, 48 h; Potency, µM (highest dose often 46.2 µM), without a hit: at the top dose activity change, negative = growth inhibition, actives largely listed as inhibitors; 420,000 compounds, 15% hits; note: potency is the fitted concentration of half-maximal effect; nearly all actives have a fitted effect of over 55% in size
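Chicken DT40 Tdp1-/- cells stably complemented with human TDP1 were seeded at 400 cells/well with DMSO in place of 20 nM camptothecin. After compound pinning, cells grew at least 48 hr at 37 °C; viability read by CellTiter-Glo luminescence.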
HT1080-NT tox: qHTS for induction of synthetic lethality in tumor cells producing 2HG: qHTS for the HT-1080-NT fibrosarcoma cell line; 360,000 compounds, 1.6% hits; HT-1080-NT fibrosarcoma viability, CellTiter-Glo ATP luminescence, 48 h; Potency, µM (series often up to 46.1 µM), inactives show top-dose activity, negative = less viability, usual class: cytotoxic;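 note: NT is the 2HG producing partner of a matched IDH1 knockdown line; potency is the fitted concentration of half-maximal effect; 0% = DMSO-treated cells and -100% = media-only wells without cells; nearly all actives have a fitted effect of over 55% in size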
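750 cells/well, RPMI + 5% FBS; 2 h settle, compound pin-transfer, 48 h at 37 degrees C. CellTiter-Glo 10 min RT, luminescence. Normalized to DMSO and media-only wells.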
The depositor's hits bear a star; i = inactive; u = inconclusive; x = no result given. Most compounds without a hit are left out; they make up all but 19% or so of the library. Unless noted, calls come from the whole dose curve; as a rule, active = well fitted curve in the direction sought with a large enough effect; inconclusive = small, poorly fitted or top-dose-only effect, or another doubt; inactive = no such curve, though single readings can be large; an effect the other way counts as inactive or inconclusive. Unless noted, % is set by controls: 0 for no effect and ±100 for the full control effect.

SMILES	DT40 TDP1 CPT	HT1080 IDH1KD tx	IL-1B inflam inh	ELG1 repair inh	TDP1 cell noCPT	HT1080-NT tox
Cc1ccc2nc(C)c(C(=O)N/N=C/c3ccc(C(=O)O)cc3)cc2c1	-0.6%	13.1%	20.9	0.0%	-0.7%	29.7%
COc1ccc(C(=O)NC2CCCc3ccccc32)cc1[N+](=O)[O-] (stereo not drawn)	5.17µM*	14.6µM*	41.8	-21.8%	3.66µM*	u
CCO[C@@H]1OC(C(N)=O)=C[C@H](C2CC2)[C@H]1CCCO	-3.1%	12.5%	17.8	x	7.3%	10.6%
CCN(C(C)=O)c1cnc(C=NNC(N)=S)c2ccccc12	3.66µM*	u	118.9	x	4.61µM*	-22.2%
CCN(CC(=O)Nc1ccccc1C(F)(F)F)CC(=O)c1[nH]c(C)c(C(C)=O)c1C	23.1µM*	-2.6%	2.3	x	16.4µM*	-5.4%
CCOc1ccccc1N1CC(C(=O)NNC(=O)c2cc(OC)c(OC)c(OC)c2)CC1=O (stereo not drawn)	7.0%	13.5%	16.1	4.5%	3.66µM*	11.2%
CC(=O)c1ccc(NC(=O)CCS(=O)(=O)c2ccc3c(c2)n(C)c(=O)c(=O)n3C)cc1	7.4%	0.3%	6.2	7.6%	9.1%	15.2%
C[C@@H](c1ccccc1)N1C[C@@H](COCc2ccccc2)Oc2cc(N3CCC[C@@H]3CO)ccc2S1(=O)=O	u	9.6%	0.0	x	u	0.4%
COc1ccccc1-[n+]1c(C)cc(/C=C2\Sc3ccccc3N2C)cc1C	0.0651µM*	0.581µM*	-62.8*	u	0.0206µM*	2.59µM*
O=C(c1ccccc1)N1c2nc(-c3ccco3)nn2C2(CCCCC2)[C@@H]2CCCC[C@@H]21	-4.4%	x	x	x	1.6%	x
Cc1nnc(NC(=O)C(C)Sc2nnc(CNC(=O)c3ccccc3F)n2C)s1 (stereo not drawn)	-6.2%	2.9%	-14.7	7.5%	-3.6%	4.1%
CC[C@@H](C)[C@H](CN[C@H](CNC)C(C)C)NC[C@@H](C)c1ccc(CC(C)C)cc1	1.46µM*	u	-23.0	-23.6%	1.46µM*	u
Cc1cc(C)c2[nH]c(=O)c(C(c3nnnn3CC3CCCO3)N3CCCC(C)C3)cc2c1 (stereo not drawn)	18.4µM*	1.3%	u	4.1%	u	1.1%
CC[n+]1c(-c2ccc(C)cc2)csc1Nc1c(C)n(C)n(-c2ccccc2)c1=O	14.6µM*	-24.3%	u	u	11.6µM*	-4.4%
Cc1ccc2nc(N3CCN(c4ccc(F)cc4)CC3)c3nnnn3c2c1	7.31µM*	x	x	x	14.6µM*	x
COc1ccc(-c2nnc3n(CCc4ccccc4)c(=O)c4ccccc4n23)c(OC)c1	18.4µM*	17.3%	25.9	8.2µM*	13µM*	5.5%
COC(=O)C1OC(=O)C2OC23[C@]2(C)C(O)CC4C(C)(C)C(OC(C)=O)CC(OC(C)=O)[C@@]4(C)C2CC[C@@]13C (stereo partly drawn)	-0.1%	x	x	x	4.2%	x
Nc1nc(Cl)nc2ncn(Cc3ccccc3)c12	1.0%	-7.1%	-2.4	3.3%	-27.3%	-11.3%
NC(N)=N/N=C/c1ccc2cccc(OCc3ccccc3)c2n1	9.2µM*	u	-96.0*	0.0%	7.31µM*	23.1µM*
CCOc1ccc(-c2nnc(-c3ccncc3)o2)cc1	20.6µM*	-7.9%	-1.5	u	u	0.8%
COc1ccc(CCNC(=O)c2ccc(CSc3ccc(Cl)cc3)o2)cc1OC	13.2µM*	u	x	x	13.2µM*	u
CCOc1ccc2c(c1)N(C(=O)CN1C(=O)CCC1=O)C(C)(C)C=C2C	u	10.2%	-14.7	-15.8%	u	10.4%
Oc1ccccc1-c1nnc(COc2ccc(Cl)cc2Cl)o1	20.6µM*	1.4%	-28.5	u	u	-9.0%
Cc1cc(NC(=O)CN(C)C)c([N+](=O)[O-])cc1C	-4.2%	3.4%	-11.7	19.1%	-4.2%	4.4%
CCCn1c(SCN2C(=O)c3ccccc3C2=O)nc2cc(Cl)ccc2c1=O	20.6µM*	-0.4%	5.5	-7.4%	23.1µM*	-5.0%
SMILES	DT40 TDP1 CPT	HT1080 IDH1KD tx	IL-1B inflam inh	ELG1 repair inh	TDP1 cell noCPT	HT1080-NT tox
O=C(CSc1ncnc2nc[nH]c12)c1ccc2ccccc2c1	u	u	5.3	u	11.6µM*	23.1µM*
O=C(c1ccc(=O)[nH]c1)N1CCN(S(=O)(=O)c2ccc3ccccc3c2)CC1	8.9%	7.6%	-9.5	13.0%	0.6%	4.0%
Cc1c(NC(=O)c2cccnc2Cl)c(=O)n(-c2ccccc2)n1C	32.9%	19.6%	12.8	0.0%	-10.5%	15.5%
COc1cc(/C=N/Nc2nn3cnnc3c3ccccc23)ccc1O	7.31µM*	5.62µM*	-1.1	u	u	u
COc1ccc2cc3cc(C(=O)N4CCCCCC4)oc3nc2c1	u	-6.7%	u	u	u	-14.3%
O=C1CC(C(=O)Nc2ccc(Cl)cc2[N+](=O)[O-])C2(CCCCC2)O1 (stereo not drawn)	-12.3%	14.7%	24.6	3.5%	-22.4%	6.7%
Cc1ccc(C)c(S(=O)(=O)NCc2ccncc2)c1	u	u	27.7	u	20.6µM*	-12.2%
COc1ccc(OC)c2c1sc(=NC(=O)C(C)C)n2C	23.1µM*	1.7%	22.7	-5.4%	u	0.7%
O=[N+]([O-])c1cccnc1SCc1ccccc1	-16.9%	-4.0%	0.0	16.8%	6.8%	-3.0%
O=C(Nc1ccc(Cl)cc1)Nc1nnc(CSCc2ccccc2Cl)s1	16.4µM*	-0.3%	11.2	10.3µM*	11.6µM*	3.6%
CC1(C)Cc2c(cnn2-c2ccccc2)C(NC(=O)CCCN2CCCC2=O)C1 (stereo not drawn)	-2.7%	26.9%	i	0.9%	2.9%	16.5%
COc1ccccc1CNC(=O)c1ccc(N2CCCC2)c(NC(=O)NCc2ccc(F)cc2)c1	u	x	x	x	-28.2%	x
NC(=S)NN=Cc1nccc2c(N)cccc12	1.84µM*	u	119.9	x	1.16µM*	u
CN(C)c1ncc2ncc(=O)n(Cc3cccs3)c2n1	u	x	x	x	20.6µM*	x
Cc1cc(C)c2sc(N3CCN(C(=O)C4CC4)CC3)nc2c1	29.1µM*	x	x	x	18.4µM*	x
CCOC(=O)C1CCCN(c2nc3ccccc3nc2C(C#N)C(=O)OC(C)COC)C1 (stereo not drawn)	-15.1%	3.9%	-22.5	u	u	0.4%
